# Measurements reported in PubChem BioAssay (NCI).
# About 79,000 compounds went through this panel and 15% of them were active in at least one assay; those are over-represented in the sample as a whole. A number with no mark means an inactive call. Calls of active or inactive are those of the source. Rule as the data show it: active = growth inhibition above about 70%; inactive = the rest.
# Assay: NCI Yeast Anticancer Drug Screen. Data for the bub3 strain (AID 167)
# Conditions: S. cerevisiae bub3 mutant strain, at 100.0 µM, active compounds read high
# Method in brief: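 Readout: yeast growth inhibition, expressed relative to vehicle-only wells. The test organism is a mutant strain from a panel with lesions in DNA repair or checkpoint genes.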
row,Structure (SMILES),growth inhibition
1,CC(CN(C)C)C(=O)/C=C/c1ccc(Cl)c(Cl)c1 (stereo not given),97% (active)
2,CCCCCCNCCCNc1c2cc(OC)ccc2nc2cccc([N+](=O)[O-])c12,95% (active)
3,NC(=S)N1N=C2c3ccccc3CC[C@H]2[C@@H]1c1ccc(Cl)cc1,89% (active)
4,C/C(=N/NC(=S)Nc1ccccc1C)c1ccccn1,-9%
5,O=C1/C(=C/c2ccc(Cl)c(Cl)c2)CNC/C1=C\c1ccc(Cl)c(Cl)c1,92% (active)
6,CC(C)OP(=O)(OC(C)C)C(=NCCO)NNc1ccc([N+](=O)[O-])cc1,95% (active)
7,N#CCC(=O)N/N=C(\c1ccccc1)C(c1ccccc1)C1(O)C(=O)Nc2c(Cl)ccc(Cl)c21 (stereo not given),24%
8,CC(C)(CN1CCCCC1)C(=O)CC(SCCS(=O)(=O)O)c1ccccc1 (stereo not given),13%
9,COC1=CCC23C(=O)C=CC(=O)C2(C1)C(=O)c1ccccc1C3=O (stereo not given),91% (active)
10,CCCCN(CCCC)c1ccc(N=Nc2ccc(S(=O)(=O)O)cc2)cc1,95% (active)
11,c1ccc2nc3c(nc2c1)sc1ccccc13,41%
12,O=C1c2ccccc2-c2ccc(N=Cc3ccccc3)cc21,54%
13,CNC(=S)N/N=C(/C)CCC/C(C)=N/NC(=S)NC,74% (active)
14,Nc1ccc(/C=C/c2ccc3cccnc3c2)cc1,94% (active)
15,COc1ccc2c3c1OC(C)C31CC(=O)CCC1CC2 (stereo not given),8%
16,CCOC(=O)Nc1ccc(C)c(NC(=O)OCC)c1,13%
17,CCN(CC)CCNc1ccc2nc(C)n3c4ccc(OC)cc4c(=O)c1c23,5%
18,C[N+](C)([O-])CCCNc1c2ccccc2nc2cccc([N+](=O)[O-])c12,95% (active)

row,Structure (SMILES),growth inhibition
1,O=C(c1cc(=O)c2ccc(O)cc2o1)c1ccc(Cl)cc1Cl,94% (active)
2,CCCNC(=O)OCc1c(COC(=O)NCCC)c(-c2ccc(Cl)c(Cl)c2)n2c1CCC2,48%
3,O=C(Cc1ccccc1)NN1C(=O)C(Cl)C1c1cc(Br)cc(Br)c1O (stereo not given),87% (active)
4,CCOC(=O)C(Cc1c2ccccc2cc2ccccc12)(NC(C)=O)C(=O)OCC,2%
5,O=[N+]([O-])/C=C/c1cc2ccc3ccccc3c2[nH]1,91% (active)
6,Fc1ccc(Nc2ccc3ccccc3c2)cc1,88% (active)
7,O=S1(=O)CCC2=CC(C(F)(F)F)=CC(C(F)(F)F)=CN21,98% (active)
8,O=C(Cc1ccccc1)NNc1nc(NNC(=O)c2ccncc2)nc(Nc2ccc([N+](=O)[O-])cc2)n1,15%
9,CCCCS/C(=C(/C#N)C(N)=O)c1cc2c([nH]1)CCCC2,81% (active)
10,O=C(O)c1ccccc1C(=O)OC1CCc2ccccc2C1 (stereo not given),53%
11,CCOC(=O)/C(=C\c1cccc(C)c1)C(C)=O,99% (active)
12,NC(=S)N/N=C1\c2ccccc2CCC1CCC1(O)CCc2ccccc2C1=O (stereo not given),85% (active)
13,Cc1cccc2c(Cl)c3cccc(C)c3nc12,-17%
14,CC(C)OC(=O)NNc1c(Cl)cc(Cl)cc1Cl,81% (active)
15,Nc1ccc2c(c1)C(=O)c1c(F)cccc1-2,37%
16,N#CSCC1COc2ccccc2O1 (stereo not given),98% (active)
17,Cc1ccc(S(=O)(=O)NC(=O)C2C(=O)CC3(CCCCC3)CC2=O)cc1,74% (active)
18,CC1=NN(C(=O)c2ccccc2O)C(=O)/C1=C/c1ccco1,97% (active)

# Assay: NCI Yeast Anticancer Drug Screen. Data for the wt2 strain (AID 169);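 also: 0% = growth of vehicle-treated yeast cultures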
# Conditions: S. cerevisiae wt2 strain growth inhibition; at 1.2 µM; active compounds read high
# Method in brief: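 Steps: yeast strain treated with compound; growth recorded; inhibition calculated relative to cultures given vehicle alone.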
row,Structure (SMILES),growth inhibition [%]
1,CC(CN(C)C)C(=O)/C=C/c1ccc(Cl)c(Cl)c1 (stereo not given),2
2,CCCCCCNCCCNc1c2cc(OC)ccc2nc2cccc([N+](=O)[O-])c12,0
3,NC(=S)N1N=C2c3ccccc3CC[C@H]2[C@@H]1c1ccc(Cl)cc1,8
4,C/C(=N/NC(=S)Nc1ccccc1C)c1ccccn1,-6
5,O=C1/C(=C/c2ccc(Cl)c(Cl)c2)CNC/C1=C\c1ccc(Cl)c(Cl)c1,1
6,CC(C)OP(=O)(OC(C)C)C(=NCCO)NNc1ccc([N+](=O)[O-])cc1,1
7,N#CCC(=O)N/N=C(\c1ccccc1)C(c1ccccc1)C1(O)C(=O)Nc2c(Cl)ccc(Cl)c21 (stereo not given),0
8,CC(C)(CN1CCCCC1)C(=O)CC(SCCS(=O)(=O)O)c1ccccc1 (stereo not given),0
9,COC1=CCC23C(=O)C=CC(=O)C2(C1)C(=O)c1ccccc1C3=O (stereo not given),-11
10,CCCCN(CCCC)c1ccc(N=Nc2ccc(S(=O)(=O)O)cc2)cc1,-7
11,c1ccc2nc3c(nc2c1)sc1ccccc13,-2
12,O=C1c2ccccc2-c2ccc(N=Cc3ccccc3)cc21,5
13,CNC(=S)N/N=C(/C)CCC/C(C)=N/NC(=S)NC,16
14,Nc1ccc(/C=C/c2ccc3cccnc3c2)cc1,1
15,CCOC(=O)Nc1ccc(C)c(NC(=O)OCC)c1,4
16,CCN(CC)CCNc1ccc2nc(C)n3c4ccc(OC)cc4c(=O)c1c23,-22
17,C[N+](C)([O-])CCCNc1c2ccccc2nc2cccc([N+](=O)[O-])c12,-1

row,Structure (SMILES),growth inhibition [%]
1,CCCNC(=O)OCc1c(COC(=O)NCCC)c(-c2ccc(Cl)c(Cl)c2)n2c1CCC2,-36
2,O=C(Cc1ccccc1)NN1C(=O)C(Cl)C1c1cc(Br)cc(Br)c1O (stereo not given),-5
3,CCOC(=O)C(Cc1c2ccccc2cc2ccccc12)(NC(C)=O)C(=O)OCC,-2
4,O=[N+]([O-])/C=C/c1cc2ccc3ccccc3c2[nH]1,26
5,Fc1ccc(Nc2ccc3ccccc3c2)cc1,-1
6,O=S1(=O)CCC2=CC(C(F)(F)F)=CC(C(F)(F)F)=CN21,3
7,O=C(Cc1ccccc1)NNc1nc(NNC(=O)c2ccncc2)nc(Nc2ccc([N+](=O)[O-])cc2)n1,-3
8,CCCCS/C(=C(/C#N)C(N)=O)c1cc2c([nH]1)CCCC2,-13
9,O=C(O)c1ccccc1C(=O)OC1CCc2ccccc2C1 (stereo not given),-4
10,CCOC(=O)/C(=C\c1cccc(C)c1)C(C)=O,20
11,NC(=S)N/N=C1\c2ccccc2CCC1CCC1(O)CCc2ccccc2C1=O (stereo not given),-8
12,Cc1cccc2c(Cl)c3cccc(C)c3nc12,-4
13,CC(C)OC(=O)NNc1c(Cl)cc(Cl)cc1Cl,2
14,Nc1ccc2c(c1)C(=O)c1c(F)cccc1-2,-1
15,N#CSCC1COc2ccccc2O1 (stereo not given),-50
16,Cc1ccc(S(=O)(=O)NC(=O)C2C(=O)CC3(CCCCC3)CC2=O)cc1,-39
17,CC1=NN(C(=O)c2ccccc2O)C(=O)/C1=C/c1ccco1,11
